The target of experiment [1] is Tumor necrosis factor receptor superfamily member 10B (Homo sapiens) (UniProt O14763). Nature of the experiment: viability loss of caspase-8 NB7 cells with TRAIL – with/without TRAIL, luminescence panel, confirmation (AID 651596). Particulars: NB7 neuroblastoma + caspase-8, TRAIL sensitization, NB7 Caspase-8, with TRAIL, mean of runs, at 10 µM, stronger effect = higher value.
Test in experiment [2]: as above
To be noted: NB7 neuroblastoma + caspase-8, without TRAIL, NB7 Caspase-8, without TRAIL, mean of runs, at 10 µM.

Tumor necrosis factor receptor superfamily member 10B (Homo sapiens), sequence (O14763 whole entry, looked up): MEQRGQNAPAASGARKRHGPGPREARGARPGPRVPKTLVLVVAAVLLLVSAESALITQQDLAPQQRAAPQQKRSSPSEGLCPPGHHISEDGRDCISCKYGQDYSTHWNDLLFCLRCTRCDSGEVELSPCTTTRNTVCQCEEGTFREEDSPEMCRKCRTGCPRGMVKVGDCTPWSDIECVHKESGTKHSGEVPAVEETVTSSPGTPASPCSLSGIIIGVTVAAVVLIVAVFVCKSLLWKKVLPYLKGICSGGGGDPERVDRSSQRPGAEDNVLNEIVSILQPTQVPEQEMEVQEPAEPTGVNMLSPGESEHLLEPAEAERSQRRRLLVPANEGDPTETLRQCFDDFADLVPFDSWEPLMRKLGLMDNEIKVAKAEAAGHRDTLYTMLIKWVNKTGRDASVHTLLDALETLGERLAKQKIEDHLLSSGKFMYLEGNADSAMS

Turning to `Nc1ccccc1C=C1Cc2ccccc2C1=O`, the activity in experiment [1] stood at 58.5%; in experiment [2] it was 50%.

Consider `Oc1cccc2ccc(Nc3ccccn3)nc12`, for which the activity was determined as 88.8% in experiment [1] and 95.5% in experiment [2].

As to `CCOC(=O)N1CCN(C(=O)c2ccc(Cn3c(=S)[nH]c4ccc(Br)cc4c3=O)cc2)CC1`, the activity in experiment [1] is 73.5%; in experiment [2], 58.9%.

With `Cc1ccc(-n2cc(C(=O)c3ccccc3O)cn2)cc1`, the activity in experiment [1] was determined as 52%; in experiment [2] it was 38.6%.

As for `C/C(=N\NC(=O)c1ccc(O)cc1)c1cccc(NC(=O)c2ccc(Cl)cc2)c1`, the activity in experiment [1] stood at 74.3%; in experiment [2], 77.2%.

On to `Nc1c2c(nc3sc4c(c13)CCCCC4)CCCCC2`, for which the activity in experiment [1] is 48.1%; in experiment [2] it was 47.8%.

Turning to `O=C(Nc1ccc2[nH]ccc2c1)c1ccc(F)cc1`, the activity in experiment [1] was 89.7%; in experiment [2], 87%.

Regarding `COc1ccc(OC)c(Nc2nc(N)nc(CCl)n2)c1`, the activity was 99% in experiment [1] and 97.5% in experiment [2].

For `Cc1ccc(C(=O)NC2CCCCCCC2)c(Cl)c1`, the activity in experiment [1] stood at 62.7%; in experiment [2] it was 53.6%.

In the case of `O=C(OCn1ncc(Cl)c(Cl)c1=O)c1cccc(C(F)(F)F)c1`, the activity in experiment [1] amounted to 99.2%; in experiment [2], 99.3%.

In the case of `CCc1ccc(-n2nc3cc(C)c(N)cc3n2)cc1`, the activity in experiment [1] was 64.4%; in experiment [2] it was 51.1%.

As for `CCc1ccc2nc(N(CCCN(C)C)C(=O)c3ccc(S(=O)(=O)N4CCCc5ccccc54)cc3)sc2c1`, the activity in experiment [1] was 38.9%; in experiment [2], 63.9%.

Take `NC(CCc1ccccc1)c1csc(NC(=O)Nc2ccccc2Oc2ccccc2)n1` (configuration not stated): the values for the activity in experiment [1] and in experiment [2] were 79% and 93%, respectively.

With `CN(C)CCNC(=O)c1cc2c(s1)-c1ccc(Cl)cc1SC2`, the activity came to 99% in experiment [1] and 99.5% in experiment [2].

Consider `Cc1ccc(S(=O)(=O)n2ccc3c(OCCOCCNCc4ccc(F)cc4)cccc32)cc1`, for which the activity in experiment [1] came to 15.8%; in experiment [2], 26.4%.

Regarding `O=c1[nH]c(/C=C/c2ccccc2F)nc2ccccc12`, the activity in experiment [1] is 86.9%; in experiment [2] it was 86.8%.

On to `COC(=O)c1ccc(NC(=O)C(=O)c2cccn2C)cc1`, for which the activity in experiment [1] stood at 59.5%; in experiment [2] it was 51.2%.

On to `Cn1c(C(=O)NCCC2=CCCCC2)cc2c(=O)n3ccccc3nc21`, for which the activity in experiment [1] turned out to be 59.6%; in experiment [2], 57.7%.

For `O=C(Nc1c(Cl)cc2c(c1Cl)Cc1cc([N+](=O)[O-])ccc1-2)C(Cl)Cl`, the activity in experiment [1] was found to be 89.3%; in experiment [2], 94.9%.

With `COc1ccc(C)c2sc(N(CCCN(C)C)C(=O)c3ccc(S(=O)(=O)N4CCc5ccccc5C4)cc3)nc12`, the activity stood at 95.1% in experiment [1] and 99.4% in experiment [2].

Turning to `O=C(Nc1nnc(-c2ccccc2)o1)NC1CCCCC1`, the activity in experiment [1] was determined as 34.9%; in experiment [2], 55.4%.

As for `COc1cccc(-n2c(SCC(=O)N3CCCCC3)nc3c([nH]c4ccccc43)c2=O)c1`, the activity in experiment [1] turned out to be 28.7%; in experiment [2], 19.4%.

As to `CCS(=O)(=O)c1ncc(Cl)c(C(=O)Nc2ccc(S(=O)(=O)N(C)c3ccccc3)cc2)n1`, the activity came out at 99.2% in experiment [1] and 99.7% in experiment [2].

Turning to `CN(C)CCCNC(=O)C[C@H]1C[C@H](C(=O)N2CCCCC2)[C@@]2(CCc3ccccc3)c3[nH]c4ccc(Cl)cc4c3CCN2C1=O`, the activity in experiment [1] was 35.8%; in experiment [2], 82.6%.

For the molecule `CCOC(=O)[C@]12Cc3c(cc(OC)c(OC)c3OC)[C@H]1N(C1CCCCC1)C(=O)c1cc(OC)ccc12`, the activity was 61.2% in experiment [1] and 80.1% in experiment [2].

Take `CC(C)(C)NC(=O)C(c1ccncc1)n1c(-c2ccc(C(F)(F)F)cc2)nc2ccccc21` (configuration not stated): the activity was 74.4% in experiment [1] and 85.8% in experiment [2].

Regarding `FC(F)(F)c1nnc(-c2ccccc2)nc1Sc1ccc(Cl)cc1`, the activity was 42.7% in experiment [1] and 46.2% in experiment [2].

As for `COC(=O)c1ccc2nc(-c3ccc4c(c3)OCO4)cn2c1`, the activity in experiment [1] turned out to be 74.5%; in experiment [2], 76%.

For `CCc1nnc(NC(=O)CSc2nc3c(cc2C#N)CCCC3)s1`, the activity stood at 62.8% in experiment [1] and 72.3% in experiment [2].

Regarding `Cn1c2ccccc2c(=O)c2ccc(C#CC3(O)CCCCC3)cc21`, the activity in experiment [1] is 91.3%; in experiment [2], 83.4%.

In the case of `C/C(=N\NC(=O)c1ccccc1NC(=O)c1ccc(Cl)cc1)c1ccncc1`, the activity in experiment [1] was 99.1%; in experiment [2] it was 99%.

Consider `N=NC(=O)c1ccccc1Nc1c(O)[nH]c2ccccc12`, for which the activity in experiment [1] was 93.5%; in experiment [2], 92.1%.

For the molecule `Clc1ccc(-n2ncc3c(N4CCCC4)ncnc32)cc1`, the activity in experiment [1] was found to be 66.2%; in experiment [2], 53.2%.

Turning to `O=c1c2ccccc2oc2ccc(C#CC3(O)CCCCC3)cc12`, the activity amounted to 86.2% in experiment [1] and 84.8% in experiment [2].

Consider `CSc1ccc(/C=N/NC(=O)c2cccc(O)c2)cc1`, for which the activity in experiment [1] came to 78.8%; in experiment [2], 71%.

Consider `NC(c1csc(NC(=O)Nc2cccc(C(F)(F)F)c2)n1)C1CCCCC1` (configuration not stated), for which the figures for the activity in experiment [1] and in experiment [2] were 56.4% and 94.9%, respectively.

Regarding `CC(C)CC(NC(=O)c1ccc(Cl)cc1)C(=O)OCC(=O)c1ccc2c(c1)NC(=O)CO2` (configuration not stated), the activity in experiment [1] was 71.7%; in experiment [2] it was 97.4%.

`COc1cc(/C=N/NC(=O)c2nnn(-c3nonc3N)c2C)ccc1OCc1ccc(Cl)cc1`: the activity in experiment [1] is 39%; in experiment [2], 20.6%.

For the molecule `C#Cc1ccccc1OCCCN1CCC(C(O)(c2ccccc2)c2ccccc2)CC1`, the activity in experiment [1] was found to be 97.2%; in experiment [2] it was 94.2%.

Turning to `Cc1cc(-c2nc3cc(F)ccc3s2)ccc1N`, the activity in experiment [1] was determined as 74.5%; in experiment [2] it was 68.6%.

Consider `O=C(NCCc1ccccc1)C(c1cccs1)N(C(=O)CCl)c1ccc(Cl)cc1` (configuration not stated), for which the activity in experiment [1] and in experiment [2] was 99.5% throughout.

On to `CC(C)c1ccc(NC(=O)Nc2nc(C(N)CCc3ccccc3)cs2)cc1` (configuration not stated), for which the activity in experiment [1] turned out to be 86.8%; in experiment [2], 98.2%.

`COc1ccc(C(=O)Nc2nnc(SCC(=O)NC3CCCC3)s2)c(OC)c1`: the activity in experiment [1] worked out at 74.1%; in experiment [2] it was 69.8%.

As for `C=Cc1ccc(Cn2c(C)c(C(=O)NCc3ccc(Cl)c(Cl)c3)sc2=O)cc1`, the values for the activity in experiment [1] and in experiment [2] were 91.2% and 68%, respectively.

In the case of `O=C(CCl)N1CCN(S(=O)(=O)c2ccc3ccccc3c2)CC1`, the activity in experiment [1] amounted to 94.9%; in experiment [2], 64.7%.

As to `COc1ccc(/C=N/Nc2cc(OC)ncn2)cc1`, the activity in experiment [1] was 53.9%; in experiment [2], 40.8%.

Turning to `O=C(Nc1ccc2c(c1)OCO2)N1CCN(Cc2ccco2)CC1`, the figures for the activity in experiment [1] and in experiment [2] were 78.8% and 75.2%, respectively.

As for `CC(C)n1c(/C=C/c2ccccc2)nc2ccccc21`, the activity in experiment [1] came out at 63.2%; in experiment [2], 69.3%.

Turning to `O=C(CCl)N1c2ccccc2CCc2ccccc21`, the activity amounted to 99.8% in experiment [1] and 99.7% in experiment [2].

Consider `Cc1ccc(-c2nc(-c3ccncc3)no2)c(Cl)c1`, for which the activity in experiment [1] came to 63%; in experiment [2], 57.1%.

As for `O=C(CCl)N(O)c1ccc(C=Cc2ccccc2)cc1`, the values for the activity in experiment [1] and in experiment [2] were 40% and 53.7%, respectively.

Regarding `CCC(=O)Nc1cccc(-c2ccc(N3CCCCC3)nn2)c1`, the values for the activity in experiment [1] and in experiment [2] were 85.5% and 84.5%, respectively.

For `CCCCCCc1cc2cc(C(=O)Nc3ccccc3)c(=O)oc2cc1O`, the values for the activity in experiment [1] and in experiment [2] were 72.8% and 65.2%, respectively.

As to `CC(=O)Nc1sc(C)c(C)c1C(=O)OCC(=O)N(CC(C)C)c1c(N)n(Cc2ccccc2)c(=O)[nH]c1=O`, the activity in experiment [1] is 97.5%; in experiment [2], 98.9%.

On to `Cc1cc(C)nc(Nc2nc(-c3ccccc3)cs2)n1`, for which the figures for the activity in experiment [1] and in experiment [2] were 72.5% and 71.3%, respectively.

With `N/C(CCS(=O)(=O)c1ccc(Cl)cc1)=N\OC(=O)c1ccccc1C(F)(F)F`, the activity in experiment [1] is 94.2%; in experiment [2], 93.6%.

As for `Cc1ccc(-c2nc(NC(=O)c3nn(C)cc3[N+](=O)[O-])sc2C)cc1`, the values for the activity in experiment [1] and in experiment [2] were 97.6% and 99.3%, respectively.

For `CCCc1cc(C(=O)N/N=C/c2ccc(CC)s2)c2ccccc2n1`, the figures for the activity in experiment [1] and in experiment [2] were 68.8% and 56.9%, respectively.

For `Cc1nc2sc(-c3ccccc3)cc2c(=O)[nH]1`, the activity was 74.1% in experiment [1] and 73.8% in experiment [2].

`Cc1cc(C(=O)Nc2sc3c(c2C#N)CCC(C)C3)no1` (configuration not stated): the activity amounted to 58.6% in experiment [1] and 52.6% in experiment [2].

Turning to `Cn1c(-c2ccccc2)c(C(=O)CCl)c2ccccc21`, the activity in experiment [1] and in experiment [2] was 99.2% in each case.

For `CCN(CC)S(=O)(=O)c1cccc(NC(=O)Nc2cccc(C(F)(F)F)c2)c1`, the results for the activity in experiment [1] and in experiment [2] were 78.2% and 53%, respectively.

As to `COc1ccc(-n2nc3cc(C)c(NC(C)=O)cc3n2)cc1`, the values for the activity in experiment [1] and in experiment [2] were 71.8% and 75.7%, respectively.

Regarding `Fc1ccc(-c2nnc(-c3ccc(Cl)cc3Cl)o2)cc1`, the activity in experiment [1] was found to be 85.4%; in experiment [2], 84.5%.

As to `CCc1ccc(/C=N/NC(=O)c2c[nH]c3ccccc23)s1`, the activity worked out at 21.7% in experiment [1] and 20.4% in experiment [2].

Take `CC(C)(C)c1csc(NC(=O)Nc2ccccc2)n1`: the activity came to 41.3% in experiment [1] and 50% in experiment [2].

With `O=C(Nc1ccc(Cl)cc1)/C(=C/c1cccc(O)c1)c1nc2ccccc2s1`, the values for the activity in experiment [1] and in experiment [2] were 95.7% and 98.1%, respectively.

As to `COc1cccc(/C=C/C(=O)NNC(=O)c2ccco2)c1OC`, the activity in experiment [1] came out at 66.7%; in experiment [2], 62.8%.

With `Oc1ccc(-c2nnc(SCC3CCCCC3)o2)cc1`, the activity was 70.1% in experiment [1] and 84.3% in experiment [2].

As to `O=C(/C=C/Nc1ccc(F)cc1)c1cccs1`, the activity in experiment [1] came to 69.7%; in experiment [2], 65%.

As to `Cc1cc(C)cc(NC(=O)/C(C#N)=C/c2cn(CC(=O)NCc3ccco3)c3ccccc23)c1`, the activity in experiment [1] amounted to 62.1%; in experiment [2], 77.7%.

In the case of `CCC1=NN(C(=O)c2cccc(Br)c2)C(O)(c2ccc(Br)cc2)C1` (configuration not stated), the values for the activity in experiment [1] and in experiment [2] were 19.9% and 22.4%, respectively.

With `CN1/C(=C/C(=O)c2cccs2)Sc2ccccc21`, the activity in experiment [1] was determined as 60%; in experiment [2], 47%.

As for `COc1cccc(C(=O)/C=C/Nc2cccc(O)c2)c1`, the activity in experiment [1] was 86%; in experiment [2] it was 71.5%.

Turning to `Cc1ccc(C(=O)c2no[n+]([O-])c2C(=O)c2ccc(C)cc2)cc1`, the figures for the activity in experiment [1] and in experiment [2] were 98% and 92%, respectively.

As for `Cc1cc(C)cc(C(=O)Nc2nc3ccccc3[nH]2)c1`, the activity was determined as 78.7% in experiment [1] and 72.5% in experiment [2].

These data come from PubChem BioAssay.
